The source of these data is PubChem BioAssay.

Test [1] is described as follows: rapamycin-like changes in RPL19A-GFP expression – cell-based, S. cerevisiae, multiplex flow cytometry, primary screen (AID 1862; in the data active = percent of DMSO control GFP below about 86%;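 note: lower values mimic rapamycin by blocking the RPL19A rise seen in DMSO cells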). The following applies: S. cerevisiae RPL19A-GFP strain, flow cytometry fluorescence, 3 h; at 10 µM; stronger effect = lower value.
Test [2] can be described thus: TOR pathway GLN3 branch reporter MEP2-GFP changes – S. cerevisiae, multiplex flow cytometry, primary screen (AID 1867;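 active = GFP response, as percent of the DMSO control, above the screen-wide mean plus 3 SD, about 139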;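 note: median GFP channel fluorescence of barcode-gated MEP2-GFP cells measured by flow cytometry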). The conditions noted are these: S. cerevisiae MEP2-GFP strain, 3 h, at 10 µM, stronger effect = higher value, 100% means same as DMSO wells.
Test [3] in a line: TOR pathway RTG branch CIT2 reporter changes – S. cerevisiae, GFP fusion, multiplex flow cytometry, primary screen (AID 1870;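 active = percent response above a set limit, the screen-wide mean plus 3 SD, cut at about 130% in these data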;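 note: barcoded CIT2-GFP strain pooled with four other GFP strains with rapamycin as positive control; median GFP fluorescence per well over plate mean of DMSO wells so 100% = DMSO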). The following applies: S. cerevisiae CIT2-GFP expression, 3 h, at 10 µM, stronger effect = higher value.
A short description of test [4]: TOR pathway LAP4-GFP level changes – S. cerevisiae, multiplex flow cytometry, primary screen (AID 1873;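 active = GFP signal, as percent of the solvent control, above the screen mean plus 3 SD, about 149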). The following applies: S. cerevisiae LAP4-GFP expression, 3 h, at 10 µM, stronger effect = higher value.
A short description of test [5]: yeast AGP1-GFP level changes, GLN3 branch – cell-based, multiplex flow cytometry, S. cerevisiae, primary screen (AID 1887;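 active = GFP signal above the screen-wide mean plus 3 SD, that is over about 124.5% of the solvent control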;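 note: AGP1-GFP fusion strain of S. cerevisiae within a five-strain barcoded multiplex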). The following applies: 3 h, at 10 µM, stronger effect = higher value.
Test [6] in a line: reduced mouse 2C T cell binding to pMHC/ICAM-1 vesicles – MLPCN validation set, flow cytometry, LFA-1/ICAM-1 modulator project, pilot screen (AID 2523).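 For vesicle binding response: mean PE anti-B7-1 fluorescence of CD8+ cells relative to row control; 100% = QL9-loaded vesicles with DMSO vehicle in the same plate row.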 The following applies: 2C mouse CD8+ T cells, at 7 µM, stronger effect = lower value; double positive events: measured here: CD8+/vesicle+ event percentage.
In test [7] the target is Integrin beta-1 (Homo sapiens) + Integrin alpha-4 (Homo sapiens) (UniProt P13612+P05556). The test is described as follows: alpha4beta1 integrin LIBS antibody binding reduction – U937 cells, HUTS-21 mAb, flow cytometry, validation set, VLA-4 allosteric modulator project, pilot screen (AID 2674;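 active = inhibition above 50%, about 3 SD of the validation set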;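 note: antibody binding induced by the VLA-4 ligand LDV present at three times its Kd; 0% = LDV ligand with antibody and no compound and 100% = antibody without LDV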). The conditions noted are these: HUTS-21 LIBS mAb binding, at 6.7 µM, stronger effect = higher value, binding induced by LDV ligand.
Integrin beta-1 (Homo sapiens) + Integrin alpha-4 (Homo sapiens), sequence (P05556 whole entry, looked up): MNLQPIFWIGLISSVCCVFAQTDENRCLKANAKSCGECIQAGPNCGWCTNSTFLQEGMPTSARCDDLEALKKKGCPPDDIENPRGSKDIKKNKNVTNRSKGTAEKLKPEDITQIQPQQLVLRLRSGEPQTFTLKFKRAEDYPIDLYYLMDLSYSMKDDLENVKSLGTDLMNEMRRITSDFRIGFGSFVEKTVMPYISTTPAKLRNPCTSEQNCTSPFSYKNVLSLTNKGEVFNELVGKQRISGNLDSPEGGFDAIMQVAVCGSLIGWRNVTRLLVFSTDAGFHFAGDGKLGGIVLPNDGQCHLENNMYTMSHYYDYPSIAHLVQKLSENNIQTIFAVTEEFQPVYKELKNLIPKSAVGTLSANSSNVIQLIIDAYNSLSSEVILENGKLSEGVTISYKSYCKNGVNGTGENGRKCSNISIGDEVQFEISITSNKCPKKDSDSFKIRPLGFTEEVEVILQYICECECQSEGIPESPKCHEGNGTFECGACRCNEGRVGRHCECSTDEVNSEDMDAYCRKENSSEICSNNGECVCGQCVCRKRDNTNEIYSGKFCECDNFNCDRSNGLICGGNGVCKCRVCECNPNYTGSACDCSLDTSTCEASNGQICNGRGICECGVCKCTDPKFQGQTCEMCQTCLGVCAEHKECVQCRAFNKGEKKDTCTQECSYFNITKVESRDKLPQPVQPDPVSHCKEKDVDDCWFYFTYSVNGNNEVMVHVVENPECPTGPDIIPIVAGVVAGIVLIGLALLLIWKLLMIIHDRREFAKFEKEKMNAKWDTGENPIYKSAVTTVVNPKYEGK
Integrin beta-1 (Homo sapiens) + Integrin alpha-4 (Homo sapiens), sequence (P13612 whole entry, looked up): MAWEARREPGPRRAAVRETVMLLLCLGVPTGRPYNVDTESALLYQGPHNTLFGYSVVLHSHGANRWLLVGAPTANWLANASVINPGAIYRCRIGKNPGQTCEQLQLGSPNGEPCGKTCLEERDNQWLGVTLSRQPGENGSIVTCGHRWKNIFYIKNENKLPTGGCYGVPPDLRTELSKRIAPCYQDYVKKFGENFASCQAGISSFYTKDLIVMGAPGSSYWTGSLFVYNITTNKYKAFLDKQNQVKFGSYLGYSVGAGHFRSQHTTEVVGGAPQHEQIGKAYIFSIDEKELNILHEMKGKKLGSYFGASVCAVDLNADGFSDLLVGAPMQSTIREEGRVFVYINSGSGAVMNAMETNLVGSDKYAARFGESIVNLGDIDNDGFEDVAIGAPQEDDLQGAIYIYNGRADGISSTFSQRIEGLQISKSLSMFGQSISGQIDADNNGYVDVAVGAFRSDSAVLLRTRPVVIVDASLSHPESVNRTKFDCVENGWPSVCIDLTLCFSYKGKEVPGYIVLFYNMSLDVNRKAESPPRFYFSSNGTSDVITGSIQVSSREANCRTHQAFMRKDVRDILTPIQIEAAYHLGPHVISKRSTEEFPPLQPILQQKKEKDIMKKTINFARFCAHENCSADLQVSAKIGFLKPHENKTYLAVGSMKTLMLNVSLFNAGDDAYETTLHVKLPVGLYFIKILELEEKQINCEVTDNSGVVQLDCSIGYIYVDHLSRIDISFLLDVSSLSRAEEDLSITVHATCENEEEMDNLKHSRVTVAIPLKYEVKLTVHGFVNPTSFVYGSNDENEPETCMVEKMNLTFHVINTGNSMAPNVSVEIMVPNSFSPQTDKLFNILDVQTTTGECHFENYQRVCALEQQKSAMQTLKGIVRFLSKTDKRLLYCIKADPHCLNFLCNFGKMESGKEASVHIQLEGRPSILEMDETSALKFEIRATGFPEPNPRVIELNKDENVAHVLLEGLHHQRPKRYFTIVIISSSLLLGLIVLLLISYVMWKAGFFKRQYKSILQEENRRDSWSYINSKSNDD

The nature of test [8]: calorie-restriction mimetic ROS inhibitors, yeast – validation compound set, pilot screen (AID 2706;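 active = superoxide response below 65% of plate, a cut near 3 SD across the whole screen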;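 note: yeast exposed to compound for one week at 30 degrees C before staining; 100% = mean of all compound wells on the same plate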). The conditions noted are these: S. cerevisiae aging, superoxide DHE fluorescence; at 10 µM; stronger effect = lower value.
Test [9] deals with Beta-adrenergic receptor kinase 1 (Homo sapiens) (UniProt P25098). Briefly: GRK2 binders displacing RNA aptamer, biochemical, validation, human GRK2, bead flow cytometry (AID 488806;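 active = aptamer binding inhibition above 30%, about 3 SD of noise from non-fluorescent compounds; inactive = inhibition at or below 30%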). The following applies: bead-bound GRK2, FAM-aptamer displacement, at 10 µM, stronger effect = higher value.
Beta-adrenergic receptor kinase 1 (Homo sapiens), sequence (P25098 whole entry, looked up): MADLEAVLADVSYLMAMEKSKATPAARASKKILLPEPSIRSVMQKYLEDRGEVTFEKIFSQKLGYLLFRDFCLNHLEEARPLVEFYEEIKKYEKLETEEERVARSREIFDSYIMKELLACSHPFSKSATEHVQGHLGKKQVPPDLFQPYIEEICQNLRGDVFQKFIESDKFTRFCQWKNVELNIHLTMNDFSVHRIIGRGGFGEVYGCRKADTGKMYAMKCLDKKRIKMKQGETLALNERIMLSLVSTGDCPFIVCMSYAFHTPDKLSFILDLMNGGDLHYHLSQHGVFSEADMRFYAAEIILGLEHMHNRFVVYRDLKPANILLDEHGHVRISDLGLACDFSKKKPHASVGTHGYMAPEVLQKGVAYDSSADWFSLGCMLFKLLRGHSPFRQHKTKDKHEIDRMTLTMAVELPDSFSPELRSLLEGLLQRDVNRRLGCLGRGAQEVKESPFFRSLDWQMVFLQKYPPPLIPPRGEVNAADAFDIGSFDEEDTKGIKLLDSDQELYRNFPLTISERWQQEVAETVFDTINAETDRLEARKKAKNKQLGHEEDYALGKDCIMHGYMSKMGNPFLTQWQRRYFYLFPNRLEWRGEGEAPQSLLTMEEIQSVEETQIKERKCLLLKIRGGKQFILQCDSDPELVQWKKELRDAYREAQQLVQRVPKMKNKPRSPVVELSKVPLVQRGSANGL
In test [10] the target is Beta-2 adrenergic receptor (Homo sapiens) (UniProt P07550). The test is described as follows: agonist-induced loss of surface beta2AR – cell-based, FAP fluorogen, flow cytometry, validation set, pilot screen (AID 504459;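 active = percent response above 42, roughly 3 SD of non-fluorescent test compounds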;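 note: agonist-driven loss of surface beta2AR via internalization measured by FAP dye flow cytometry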). The following applies: Am2.2-beta2AR cells, at 10 µM, stronger effect = higher value.
Beta-2 adrenergic receptor (Homo sapiens), sequence (P07550 whole entry, looked up): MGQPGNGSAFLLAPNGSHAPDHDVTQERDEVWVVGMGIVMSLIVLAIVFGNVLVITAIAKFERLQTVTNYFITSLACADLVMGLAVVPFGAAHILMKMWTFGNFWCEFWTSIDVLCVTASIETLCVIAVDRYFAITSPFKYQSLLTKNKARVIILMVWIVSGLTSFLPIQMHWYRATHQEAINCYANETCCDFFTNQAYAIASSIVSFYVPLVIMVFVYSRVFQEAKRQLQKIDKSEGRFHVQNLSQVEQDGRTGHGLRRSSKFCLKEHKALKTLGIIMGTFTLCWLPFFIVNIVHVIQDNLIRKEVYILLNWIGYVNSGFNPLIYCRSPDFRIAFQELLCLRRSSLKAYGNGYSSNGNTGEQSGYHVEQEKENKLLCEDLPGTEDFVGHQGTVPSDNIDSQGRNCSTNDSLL
Test [11] has as its target AP-2 complex subunit beta (Homo sapiens) (UniProt P63010). Briefly: beta-arrestin/AP2 interaction blockers – biochemical, validation set, GST-AP2 beads, flow cytometry, pilot screen (AID 504541;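 active = inhibition above 54%, about 3 SD of non-fluorescent compounds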;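 note: AP2 carries R879A mutation and is captured from E. coli lysate; bead-bound FITC arrestin peptide fluorescence measuring arrestin peptide binding to AP2; 0% = DMSO wells and 100% = excess unlabeled arrestin peptide control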). The conditions noted are these: FITC arrestin peptide, at 10 µM, stronger effect = higher value, AP2 beta2 appendage fragment, R879A mutant.
The nature of test [12]: cytosolic pH regulators acting via V-ATPase – S. cerevisiae, pHLuorin, HTS validation (AID 504600; in the data active = response above about 15%;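 note: plate controls were DMSO for no effect and reference compound for full effect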). The conditions noted are these: V-ATPase proton transport, at 10 µM, stronger effect = higher value.
Test [13] deals with anti-desmoglein-3 scFv antibody binding to human DSG3. Briefly: blockers of pathogenic pemphigus antibody–desmoglein-3 binding – biochemical, validation compound set, bead-based, flow cytometry, pilot screen (AID 588368;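 active = binding below the plate cutoff, the plate median minus 3 SD, with a reading above zero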;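 note: signal is the median channel fluorescence of bead-bound GFP antibody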). The following applies: Protein G beads, DSG3-Fc, scFv-GFP binding, at 10 µM, stronger effect = lower value.
Test [14] in a line: Nile Red efflux blockade in pump-expressing yeast – validation compound set, multiplex, phenotypic, pilot screen (AID 588506;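 active = efflux inhibition above 0.42, the validation set average plus 4 SD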;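 note: Nile Red retained in cells so higher fluorescence means more efflux inhibition; 0 = negative control wells and 1 = enniatin B 25 µM full block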). The conditions noted are these: S. cerevisiae pump-expressing triplex, Nile Red efflux flow cytometry; at 10 µM; stronger effect = higher value; the pumps come from Candida albicans.
Test [15] has as its target ATP-binding cassette sub-family B member 6 (Homo sapiens) (UniProt Q9NP58). Briefly: blockers of ABCB6-driven porphyrin uptake – K562-ABCB6 cells, flow cytometry, validation set, pilot screen (AID 588550;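 active = inhibition above the screen-wide mean plus 3 SD, about 51%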;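 note: 0% = DMSO wells and 100% = benzethonium chloride 70 µM positive control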). The conditions noted are these: K562-ABCB6 porphyrin accumulation, 1 h, at 10 µM, stronger effect = higher value.
Test [16] can be described thus: AML differentiation inducers, ER-HoxA9 marrow cells – cell-based, GFP/MAC1 double positive, flow cytometry, validation set, primary screen (AID 588685;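 active = differentiation response of at least 50%, scaled between solvent and reference control, from cells with both markers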;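 note: compound exposure lasts four days before antibody staining and flow analysis; 0% = DMSO wells and 100% = 5 µM fulvestrant positive control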). The following applies: stronger effect = higher value, normalized: vehicle 0, fulvestrant 100.

Results filed as inconclusive are left out. Activity calls are given as the source filed them.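 Rule for the calls, unless noted: active = response below a set limit, under 55% cells CD8-positive and vesicle-bound, and CD8 cells' 90th-percentile brightness under 279; inactive = the rest.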

ATP-binding cassette sub-family B member 6 (Homo sapiens), sequence (Q9NP58 whole entry, looked up): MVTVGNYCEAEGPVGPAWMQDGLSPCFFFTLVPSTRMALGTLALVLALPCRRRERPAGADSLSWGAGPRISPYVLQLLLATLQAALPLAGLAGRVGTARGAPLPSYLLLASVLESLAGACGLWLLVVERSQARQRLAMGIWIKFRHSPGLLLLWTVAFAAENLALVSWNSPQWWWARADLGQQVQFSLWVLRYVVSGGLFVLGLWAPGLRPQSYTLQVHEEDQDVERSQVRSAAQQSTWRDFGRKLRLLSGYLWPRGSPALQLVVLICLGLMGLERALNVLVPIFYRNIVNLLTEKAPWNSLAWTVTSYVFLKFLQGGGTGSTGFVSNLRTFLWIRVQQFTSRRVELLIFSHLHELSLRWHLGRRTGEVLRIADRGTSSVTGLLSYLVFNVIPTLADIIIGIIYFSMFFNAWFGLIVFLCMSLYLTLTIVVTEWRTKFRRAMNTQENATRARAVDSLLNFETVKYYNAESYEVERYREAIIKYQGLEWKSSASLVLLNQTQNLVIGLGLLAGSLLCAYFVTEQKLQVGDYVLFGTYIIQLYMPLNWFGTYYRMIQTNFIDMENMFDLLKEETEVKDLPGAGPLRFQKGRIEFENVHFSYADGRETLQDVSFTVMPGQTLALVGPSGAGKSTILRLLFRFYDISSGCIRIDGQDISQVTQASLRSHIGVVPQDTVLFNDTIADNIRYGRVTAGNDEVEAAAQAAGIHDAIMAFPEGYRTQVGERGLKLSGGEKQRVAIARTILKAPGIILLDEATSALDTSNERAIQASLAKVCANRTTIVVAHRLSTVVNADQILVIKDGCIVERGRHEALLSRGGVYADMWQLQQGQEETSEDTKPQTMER
AP-2 complex subunit beta (Homo sapiens), sequence (P63010 whole entry, looked up, the tested form may be a part, one chain of several): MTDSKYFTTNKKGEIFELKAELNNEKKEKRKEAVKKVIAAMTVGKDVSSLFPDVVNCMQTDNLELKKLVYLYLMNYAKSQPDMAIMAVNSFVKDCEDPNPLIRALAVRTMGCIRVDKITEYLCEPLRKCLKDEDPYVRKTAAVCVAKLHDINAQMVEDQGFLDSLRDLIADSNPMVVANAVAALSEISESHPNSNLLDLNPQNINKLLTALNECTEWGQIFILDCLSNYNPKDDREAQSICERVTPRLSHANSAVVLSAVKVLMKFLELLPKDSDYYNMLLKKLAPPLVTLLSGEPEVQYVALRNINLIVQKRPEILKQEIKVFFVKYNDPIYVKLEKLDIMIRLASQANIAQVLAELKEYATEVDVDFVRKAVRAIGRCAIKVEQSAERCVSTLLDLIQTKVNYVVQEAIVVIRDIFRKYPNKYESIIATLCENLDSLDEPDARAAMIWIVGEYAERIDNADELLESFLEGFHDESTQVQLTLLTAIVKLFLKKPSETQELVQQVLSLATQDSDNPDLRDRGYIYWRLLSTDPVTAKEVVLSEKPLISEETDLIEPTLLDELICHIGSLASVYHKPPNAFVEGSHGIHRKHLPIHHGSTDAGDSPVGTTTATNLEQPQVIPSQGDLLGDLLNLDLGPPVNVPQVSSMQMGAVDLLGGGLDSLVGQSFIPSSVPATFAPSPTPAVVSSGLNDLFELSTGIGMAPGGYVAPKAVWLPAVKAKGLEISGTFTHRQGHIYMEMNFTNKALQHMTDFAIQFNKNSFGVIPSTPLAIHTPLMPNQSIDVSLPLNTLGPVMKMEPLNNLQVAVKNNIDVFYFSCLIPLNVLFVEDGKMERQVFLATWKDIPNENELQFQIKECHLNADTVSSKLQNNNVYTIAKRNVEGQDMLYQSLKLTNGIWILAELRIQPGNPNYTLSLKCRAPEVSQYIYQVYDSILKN

For the compound `COC(=O)C1=C(C)NC(C)=C([N+](=O)[O-])C1c1ccccc1C(F)(F)F` (stereo not given), the percent of DMSO control GFP in test [1] was 101% (inactive). The values for the GFP response vs DMSO in [2] and in test [4] were 110% (inactive) and 97% (inactive), respectively. In [3], the percent response of DMSO control was 98.6% (inactive). In test [5], the GFP response, % of DMSO is 105% (inactive). This compound displayed a double positive events in test [6] of 58.2%. The vesicle binding response in test [6] was 160% (inactive). The results for the inhibition in test [7], in test [11] and in [15] were 9.63% (inactive), -3.68% (inactive) and 4% (inactive), respectively. In addition, the superoxide response (% of plate) in test [8] was 102% (inactive). For the same compound, the aptamer binding inhibition in test [9] was 0% (inactive). Moreover, the response in test [10] was 4.56% (inactive); in [12] it was 3.77% (inactive). The binding (% of control) in test [13] is 106% (inactive). For the same compound, the efflux inhibition (fraction of control) in test [14] is -0.3 (inactive). Further, the differentiation response in [16] was -7.5% (inactive).

In the case of `O=C(Cc1ccccc1)NCC(=O)OCC(=O)c1ccccc1Cl`, the percent of DMSO control GFP in test [1] is 98.3% (inactive). For the same compound, the results for the GFP response vs DMSO in test [2] and in [4] were 112% (inactive) and 74.3% (inactive), respectively. Moreover, the percent response of DMSO control in test [3] is 107% (inactive). Besides, the GFP response, % of DMSO in test [5] is 93.3% (inactive). For the same compound, the double positive events in test [6] was determined as 76.4%. The vesicle binding response in test [6] is 296% (inactive). Also, the inhibition is -2.27% (inactive) in [7], -4.1% (inactive) in test [11] and 17% (inactive) in test [15]. For the same compound, the superoxide response (% of plate) in [8] was 92.9% (inactive). In addition, the aptamer binding inhibition in test [9] is 4% (inactive). The response in test [10] was -1.13% (inactive); in test [12] it was 3.49% (inactive). Further, in test [13], the binding (% of control) is 106% (inactive). Besides, the efflux inhibition (fraction of control) in test [14] is -0.42 (inactive). For the same compound, the differentiation response in test [16] was -0.82% (inactive).

Turning to `CC1(C)[C@@H](O)CC[C@]2(C)[C@H]3C(=O)C=C4[C@@H]5C[C@@](C)(C(=O)O)CC[C@]5(C)CC[C@@]4(C)[C@]3(C)CC[C@@H]12`, the percent of DMSO control GFP in [1] is 98.8% (inactive). Besides, the GFP response vs DMSO in test [2] was 100% (inactive); in test [4] it was 112% (inactive). Besides, the percent response of DMSO control in test [3] was 89.6% (inactive). Further, the GFP response, % of DMSO in test [5] is 91% (inactive). The compound also registered a double positive events in test [6] of 64.3%. The vesicle binding response in [6] was 698% (inactive). Besides, the inhibition in [7] was 13% (inactive); in test [11], -5.72% (inactive); in [15] it was 15% (inactive). The superoxide response (% of plate) in test [8] is 82.7% (inactive). Further, in [9], the aptamer binding inhibition was 7% (inactive). Moreover, the response is 7.4% (inactive) in test [10] and 0.36% (inactive) in test [12]. The binding (% of control) in test [13] is 97.6% (inactive). Also, in test [14], the efflux inhibition (fraction of control) was 0.11 (inactive). The differentiation response in test [16] is 16.9% (inactive).

As for `COc1cc2c(cc1OC)C1(CCCC1)CNC2c1cccc([N+](=O)[O-])c1` (stereo not given), the percent of DMSO control GFP in [1] is 99.3% (inactive). In addition, the GFP response vs DMSO in test [2] was 103% (inactive); in [4], 109% (inactive). The percent response of DMSO control in [3] is 95.8% (inactive). In test [5], the GFP response, % of DMSO was 92.8% (inactive). Besides, in test [6], the double positive events stood at 54.7%. Also, the vesicle binding response in [6] is 235% (inactive). Besides, the inhibition in test [7] was -57.8% (inactive); in test [11], -2.35% (inactive); in test [15] it was 4% (inactive). In test [8], the superoxide response (% of plate) is 99.7% (inactive). Besides, in test [9], the aptamer binding inhibition was -2% (inactive). The response in test [10] is 23.6% (inactive); in test [12], 35.2% (active). Also, the binding (% of control) in test [13] is 99.1% (inactive). Moreover, the efflux inhibition (fraction of control) in test [14] was 0.05 (inactive). Also, the differentiation response in [16] is -8.8% (inactive).

As for `CCOC(=O)N1CCc2[nH]c3ccc(C)cc3c2C1`, the percent of DMSO control GFP in [1] is 95.5% (inactive). Further, the GFP response vs DMSO is 102% (inactive) in [2] and 140% (inactive) in test [4]. Also, the percent response of DMSO control in test [3] is 103% (inactive). For the same compound, the GFP response, % of DMSO in test [5] was 103% (inactive). In test [6], this compound returned a double positive events of 64.6%. Besides, the vesicle binding response in test [6] was 175% (inactive). Moreover, the inhibition in [7] was -3.67% (inactive); in test [11], 4.56% (inactive); in [15], -9% (inactive). The superoxide response (% of plate) in [8] is 110% (inactive). In addition, in test [9], the aptamer binding inhibition is -1% (inactive). The response is -9.79% (inactive) in [10] and 14.9% (inactive) in test [12]. Besides, the binding (% of control) in test [13] is 105% (inactive). In test [14], the efflux inhibition (fraction of control) is 0.25 (inactive). Also, in test [16], the differentiation response was -4% (inactive).
